Common to all, as to assay: DAPPL (digital affinity profiling via proximity ligation, sequencing); 10 mM Tris-HCl pH 7.5, 50 mM NaCl, 1 mM DTT, 4% glycerol, room temperature, 30 min; GST-TFs on glutathione beads, 16-mer random dsDNA library, 0.1% formaldehyde crosslink after washing; high values mean tight binding
One experiment addresses T1, FLI1 (Homo sapiens, UniProt Q01543 1-452).
T1 sequence: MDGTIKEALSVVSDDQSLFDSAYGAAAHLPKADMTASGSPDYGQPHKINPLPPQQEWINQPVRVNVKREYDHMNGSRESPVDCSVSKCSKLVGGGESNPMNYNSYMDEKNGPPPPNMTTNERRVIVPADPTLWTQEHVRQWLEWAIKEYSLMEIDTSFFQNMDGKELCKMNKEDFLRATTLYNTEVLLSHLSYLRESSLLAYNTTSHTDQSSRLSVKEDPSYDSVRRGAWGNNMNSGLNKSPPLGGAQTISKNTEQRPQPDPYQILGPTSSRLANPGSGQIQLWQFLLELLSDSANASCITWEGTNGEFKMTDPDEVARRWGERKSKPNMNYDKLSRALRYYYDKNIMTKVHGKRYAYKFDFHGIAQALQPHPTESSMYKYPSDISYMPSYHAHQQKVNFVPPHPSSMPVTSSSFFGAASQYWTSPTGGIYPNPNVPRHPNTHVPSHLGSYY
Particulars: protein: recombinant; tags: N-terminal GST; dsDNA, one strand shown. The method in brief:
(§1)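 Beads coated with glutathione captured GST-fused human transcription factors that had been expressed in yeast, and the factors were then given DNA barcodes and pooled with a tag-only sample. The pools were incubated with 200 nmole of a random double-stranded 16-mer DNA library in Tris/NaCl/DTT/glycerol buffer for 30 min at room temperature, washed, crosslinked with 0.1% formaldehyde and proximity-ligated with BsaI/T4 ligase at 37 °C for 1 h. PCR amplification and Illumina NextSeq500 sequencing came last. Binding signal is each hexamer's read frequency for a factor divided by its frequency for the tag-only sample.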

The next experiment concerns the target T2, ELK1 (Homo sapiens, UniProt P19419 1-428).
T2 sequence: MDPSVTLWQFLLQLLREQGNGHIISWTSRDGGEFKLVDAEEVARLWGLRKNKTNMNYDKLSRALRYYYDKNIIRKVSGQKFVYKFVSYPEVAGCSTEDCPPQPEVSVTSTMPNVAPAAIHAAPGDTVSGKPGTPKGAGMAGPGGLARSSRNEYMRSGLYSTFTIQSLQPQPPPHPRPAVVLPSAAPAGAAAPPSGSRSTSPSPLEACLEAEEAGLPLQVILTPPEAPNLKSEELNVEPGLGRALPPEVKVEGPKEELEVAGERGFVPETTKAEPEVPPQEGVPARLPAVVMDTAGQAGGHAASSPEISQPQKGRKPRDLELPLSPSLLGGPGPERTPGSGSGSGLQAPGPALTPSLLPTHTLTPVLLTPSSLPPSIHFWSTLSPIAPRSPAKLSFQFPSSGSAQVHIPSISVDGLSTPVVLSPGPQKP
Particulars: protein: recombinant; tags: N-terminal GST; dsDNA, one strand shown. An outline of the steps: as §1

Another experiment deals with T3, GABPA (Homo sapiens, UniProt Q06546 1-454).
T3 sequence: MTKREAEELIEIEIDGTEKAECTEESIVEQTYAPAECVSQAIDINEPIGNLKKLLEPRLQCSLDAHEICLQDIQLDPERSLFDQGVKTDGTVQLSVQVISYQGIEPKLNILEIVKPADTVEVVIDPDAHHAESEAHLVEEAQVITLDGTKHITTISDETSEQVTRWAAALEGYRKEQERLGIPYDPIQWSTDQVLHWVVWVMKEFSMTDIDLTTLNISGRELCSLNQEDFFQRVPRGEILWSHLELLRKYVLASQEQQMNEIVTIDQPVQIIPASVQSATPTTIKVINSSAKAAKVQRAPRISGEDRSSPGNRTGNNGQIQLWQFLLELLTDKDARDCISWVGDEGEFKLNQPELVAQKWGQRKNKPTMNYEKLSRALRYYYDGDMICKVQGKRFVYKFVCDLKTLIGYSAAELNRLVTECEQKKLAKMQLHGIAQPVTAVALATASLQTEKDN
Particulars: protein: recombinant; tags: N-terminal GST; dsDNA, one strand shown. The method in brief:
as §1

The next experiment deals with T4, ERG (Homo sapiens, UniProt P11308 1-479).
T4 sequence: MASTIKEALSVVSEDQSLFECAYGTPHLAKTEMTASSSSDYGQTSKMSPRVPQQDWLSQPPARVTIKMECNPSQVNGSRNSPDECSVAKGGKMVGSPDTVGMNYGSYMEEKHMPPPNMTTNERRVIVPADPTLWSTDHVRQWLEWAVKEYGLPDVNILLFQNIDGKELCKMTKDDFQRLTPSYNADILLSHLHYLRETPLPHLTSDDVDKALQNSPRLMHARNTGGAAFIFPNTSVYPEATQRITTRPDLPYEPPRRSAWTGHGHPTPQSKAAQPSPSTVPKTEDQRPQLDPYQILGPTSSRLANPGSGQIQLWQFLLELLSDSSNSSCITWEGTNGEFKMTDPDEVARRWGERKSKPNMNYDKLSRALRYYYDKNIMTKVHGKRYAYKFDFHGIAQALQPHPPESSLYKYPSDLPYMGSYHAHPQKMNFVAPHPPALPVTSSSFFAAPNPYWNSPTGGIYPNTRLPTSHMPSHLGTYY
The following applies: protein: recombinant; tags: N-terminal GST; dsDNA, one strand shown. The method in brief:
as §1

The target of the next experiment is ELF1 (Homo sapiens, UniProt P32519 1-619). The following applies: protein: recombinant; tags: N-terminal GST; dsDNA, one strand shown. The method in brief: as §1
For another experiment, the target named is T5, EHF (Homo sapiens, UniProt Q9NZC4 1-300).
T5 sequence: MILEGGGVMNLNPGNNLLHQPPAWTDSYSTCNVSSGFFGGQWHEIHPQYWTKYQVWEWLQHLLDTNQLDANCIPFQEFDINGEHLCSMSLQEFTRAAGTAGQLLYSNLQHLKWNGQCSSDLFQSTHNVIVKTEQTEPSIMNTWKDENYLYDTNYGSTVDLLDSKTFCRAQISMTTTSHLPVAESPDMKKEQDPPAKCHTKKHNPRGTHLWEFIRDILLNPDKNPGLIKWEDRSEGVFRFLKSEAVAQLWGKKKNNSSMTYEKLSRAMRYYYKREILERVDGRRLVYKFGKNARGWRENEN
Particulars: protein: recombinant; tags: N-terminal GST; dsDNA, one strand shown. An outline of the steps:
as §1

The next experiment addresses SPI1 (Homo sapiens, UniProt P17947 1-270). Particulars: protein: recombinant; tags: N-terminal GST; dsDNA, one strand shown. An outline of the steps: as §1
Another experiment has as its target SPIB (Homo sapiens, UniProt Q01892 1-262). Particulars: protein: recombinant; tags: N-terminal GST; dsDNA, one strand shown. An outline of the steps:
as §1

For another experiment, the target named is T6, ELK3 (Homo sapiens, UniProt P41970 1-407).
T6 sequence: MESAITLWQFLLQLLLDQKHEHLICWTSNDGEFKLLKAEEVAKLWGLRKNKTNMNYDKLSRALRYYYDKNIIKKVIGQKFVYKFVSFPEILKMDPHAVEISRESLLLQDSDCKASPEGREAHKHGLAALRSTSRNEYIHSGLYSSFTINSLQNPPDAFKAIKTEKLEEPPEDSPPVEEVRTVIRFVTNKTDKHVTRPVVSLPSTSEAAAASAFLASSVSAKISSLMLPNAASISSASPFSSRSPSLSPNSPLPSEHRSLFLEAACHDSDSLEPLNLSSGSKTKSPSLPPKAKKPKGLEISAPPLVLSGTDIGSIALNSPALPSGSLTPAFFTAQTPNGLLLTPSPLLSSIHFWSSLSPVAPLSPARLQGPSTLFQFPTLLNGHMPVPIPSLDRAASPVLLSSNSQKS
Particulars: protein: recombinant; tags: N-terminal GST; dsDNA, one strand shown. An outline of the steps: as §1

Another experiment addresses T7, FEV (Homo sapiens, UniProt Q99581 1-238).
T7 sequence: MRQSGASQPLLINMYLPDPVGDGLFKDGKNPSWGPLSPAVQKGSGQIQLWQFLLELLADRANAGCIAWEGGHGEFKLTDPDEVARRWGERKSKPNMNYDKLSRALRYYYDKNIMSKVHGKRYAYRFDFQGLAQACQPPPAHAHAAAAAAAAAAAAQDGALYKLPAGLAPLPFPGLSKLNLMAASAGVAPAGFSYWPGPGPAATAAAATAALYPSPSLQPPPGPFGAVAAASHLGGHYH
The following applies: protein: recombinant; tags: N-terminal GST; dsDNA, one strand shown. An outline of the steps: as §1

Another experiment deals with ETV5 (Homo sapiens, UniProt P41161 1-510). The following applies: protein: recombinant; tags: N-terminal GST; dsDNA, one strand shown. An outline of the steps:
as §1

The next experiment concerns the target HSF1 (Homo sapiens, UniProt Q00613 1-529). Particulars: protein: recombinant; tags: N-terminal GST; chain copies: 3; dsDNA, one strand shown. The method in brief: as §1
For the next experiment, the target named is T8, SPIC (Homo sapiens, UniProt Q8N5J4 1-248).
T8 sequence: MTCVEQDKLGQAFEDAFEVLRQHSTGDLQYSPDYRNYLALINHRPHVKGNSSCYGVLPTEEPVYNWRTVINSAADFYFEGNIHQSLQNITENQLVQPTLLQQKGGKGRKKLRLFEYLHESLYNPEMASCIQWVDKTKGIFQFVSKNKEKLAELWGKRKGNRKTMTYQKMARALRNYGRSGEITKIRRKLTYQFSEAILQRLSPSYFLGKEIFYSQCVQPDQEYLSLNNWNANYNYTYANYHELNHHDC
Particulars: protein: recombinant; tags: N-terminal GST; dsDNA, one strand shown. The method in brief: as §1

The next experiment has as its target ELF4 (Homo sapiens, UniProt Q99607 1-663). Particulars: protein: recombinant; tags: N-terminal GST; dsDNA, one strand shown. The method in brief:
as §1

The next experiment addresses T9, ELK4 (Homo sapiens, UniProt P28324-2 1-405).
T9 sequence: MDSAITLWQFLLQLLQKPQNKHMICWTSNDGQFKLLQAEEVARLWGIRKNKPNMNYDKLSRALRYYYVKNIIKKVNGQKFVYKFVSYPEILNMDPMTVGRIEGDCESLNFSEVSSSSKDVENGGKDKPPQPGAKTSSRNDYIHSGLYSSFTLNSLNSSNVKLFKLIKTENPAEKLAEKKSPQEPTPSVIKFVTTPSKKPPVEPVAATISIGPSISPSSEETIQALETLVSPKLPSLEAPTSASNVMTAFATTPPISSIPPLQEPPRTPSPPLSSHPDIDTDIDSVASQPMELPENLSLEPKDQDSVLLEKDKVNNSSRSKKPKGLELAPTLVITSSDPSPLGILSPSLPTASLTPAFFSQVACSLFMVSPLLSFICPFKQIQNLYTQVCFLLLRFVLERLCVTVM
The following applies: protein: recombinant; tags: N-terminal GST; dsDNA, one strand shown. An outline of the steps: as §1

In the next experiment the target is T10, ETV2 (Homo sapiens, UniProt O00321 1-342).
T10 sequence: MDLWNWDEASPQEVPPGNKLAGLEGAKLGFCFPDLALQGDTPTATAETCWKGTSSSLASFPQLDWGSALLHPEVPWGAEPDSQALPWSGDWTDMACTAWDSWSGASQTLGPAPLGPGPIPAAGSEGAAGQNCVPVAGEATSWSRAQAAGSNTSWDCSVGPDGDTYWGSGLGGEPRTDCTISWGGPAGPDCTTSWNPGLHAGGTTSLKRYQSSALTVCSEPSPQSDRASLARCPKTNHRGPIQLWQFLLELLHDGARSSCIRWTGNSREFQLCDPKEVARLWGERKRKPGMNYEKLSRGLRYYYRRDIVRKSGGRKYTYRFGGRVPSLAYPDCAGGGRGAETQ
Particulars: protein: recombinant; tags: N-terminal GST; dsDNA, one strand shown. The method in brief:
as §1

The next experiment has as its target T11, ELF3 (Homo sapiens, UniProt P78545 1-371).
T11 sequence: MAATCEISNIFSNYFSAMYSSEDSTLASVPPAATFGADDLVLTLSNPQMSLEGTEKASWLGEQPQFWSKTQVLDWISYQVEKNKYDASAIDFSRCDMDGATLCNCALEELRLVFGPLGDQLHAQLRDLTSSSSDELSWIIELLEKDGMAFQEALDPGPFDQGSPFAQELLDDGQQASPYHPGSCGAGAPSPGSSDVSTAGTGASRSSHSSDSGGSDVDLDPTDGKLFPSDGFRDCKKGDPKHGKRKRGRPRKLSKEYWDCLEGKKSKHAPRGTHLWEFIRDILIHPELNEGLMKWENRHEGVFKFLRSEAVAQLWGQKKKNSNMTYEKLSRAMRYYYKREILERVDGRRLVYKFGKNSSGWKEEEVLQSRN
Particulars: protein: recombinant; tags: N-terminal GST; dsDNA, one strand shown. The method in brief: as §1

For a further experiment, the target named is CRX (Homo sapiens, UniProt O43186 1-299). Particulars: protein: recombinant; tags: N-terminal GST; dsDNA, one strand shown. An outline of the steps:
as §1

Another experiment addresses ETV1 (Homo sapiens, UniProt P50549 1-477). The following applies: protein: recombinant; tags: N-terminal GST; dsDNA, one strand shown. An outline of the steps:
as §1

Chain of ETV1 (P50549 whole entry): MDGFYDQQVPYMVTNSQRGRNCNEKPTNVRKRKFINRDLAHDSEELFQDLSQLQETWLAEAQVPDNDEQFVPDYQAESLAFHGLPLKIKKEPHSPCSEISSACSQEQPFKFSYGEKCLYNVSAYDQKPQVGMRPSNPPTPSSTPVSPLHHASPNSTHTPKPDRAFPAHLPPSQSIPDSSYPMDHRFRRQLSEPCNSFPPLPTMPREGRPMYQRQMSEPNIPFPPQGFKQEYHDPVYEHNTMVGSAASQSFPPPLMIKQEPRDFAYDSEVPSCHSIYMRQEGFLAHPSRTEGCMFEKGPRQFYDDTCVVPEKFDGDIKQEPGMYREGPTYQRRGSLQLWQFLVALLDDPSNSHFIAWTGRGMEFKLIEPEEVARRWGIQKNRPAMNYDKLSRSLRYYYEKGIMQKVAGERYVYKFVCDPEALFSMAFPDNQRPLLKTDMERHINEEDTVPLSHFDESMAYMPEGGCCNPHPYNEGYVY
Chain of SPIB (Q01892 whole entry): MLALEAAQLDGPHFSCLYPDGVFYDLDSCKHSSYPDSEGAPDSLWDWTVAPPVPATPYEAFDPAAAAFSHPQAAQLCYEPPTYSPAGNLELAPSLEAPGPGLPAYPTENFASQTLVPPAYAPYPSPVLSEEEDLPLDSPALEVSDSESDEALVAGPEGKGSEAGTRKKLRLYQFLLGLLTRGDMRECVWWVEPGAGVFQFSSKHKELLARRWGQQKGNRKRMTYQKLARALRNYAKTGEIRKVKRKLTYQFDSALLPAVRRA
Chain of HSF1 (Q00613 whole entry): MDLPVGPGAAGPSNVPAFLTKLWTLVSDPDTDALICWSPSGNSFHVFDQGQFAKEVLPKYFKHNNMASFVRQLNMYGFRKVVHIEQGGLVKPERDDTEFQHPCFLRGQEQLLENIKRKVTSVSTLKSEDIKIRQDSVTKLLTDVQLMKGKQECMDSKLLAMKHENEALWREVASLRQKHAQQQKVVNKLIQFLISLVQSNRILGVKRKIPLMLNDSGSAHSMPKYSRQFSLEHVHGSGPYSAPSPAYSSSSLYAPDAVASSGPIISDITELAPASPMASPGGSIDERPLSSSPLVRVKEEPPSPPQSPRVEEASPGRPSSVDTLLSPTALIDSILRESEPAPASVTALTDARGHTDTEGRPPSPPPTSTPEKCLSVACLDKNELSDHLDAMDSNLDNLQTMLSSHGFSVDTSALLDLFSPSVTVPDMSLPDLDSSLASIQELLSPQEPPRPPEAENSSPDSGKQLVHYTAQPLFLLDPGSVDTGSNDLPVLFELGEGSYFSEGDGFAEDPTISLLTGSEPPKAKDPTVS
Chain of ELF4 (Q99607 whole entry): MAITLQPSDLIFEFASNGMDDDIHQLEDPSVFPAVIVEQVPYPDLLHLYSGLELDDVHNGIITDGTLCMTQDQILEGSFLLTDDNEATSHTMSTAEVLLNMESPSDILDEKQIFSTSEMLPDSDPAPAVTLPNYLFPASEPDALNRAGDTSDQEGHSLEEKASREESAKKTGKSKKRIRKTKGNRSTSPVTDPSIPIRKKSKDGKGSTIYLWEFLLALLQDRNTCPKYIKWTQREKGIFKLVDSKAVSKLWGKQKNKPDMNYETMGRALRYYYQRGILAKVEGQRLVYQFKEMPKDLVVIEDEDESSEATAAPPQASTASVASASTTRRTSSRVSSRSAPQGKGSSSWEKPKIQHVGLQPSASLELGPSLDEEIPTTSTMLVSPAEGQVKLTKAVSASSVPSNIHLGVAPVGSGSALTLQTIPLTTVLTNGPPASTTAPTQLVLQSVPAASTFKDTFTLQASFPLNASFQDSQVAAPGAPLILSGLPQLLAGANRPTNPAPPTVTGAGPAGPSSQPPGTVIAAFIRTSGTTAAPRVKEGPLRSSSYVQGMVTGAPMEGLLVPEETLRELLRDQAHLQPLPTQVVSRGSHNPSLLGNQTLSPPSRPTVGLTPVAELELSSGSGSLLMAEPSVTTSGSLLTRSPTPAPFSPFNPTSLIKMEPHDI
Chain of CRX (O43186 whole entry): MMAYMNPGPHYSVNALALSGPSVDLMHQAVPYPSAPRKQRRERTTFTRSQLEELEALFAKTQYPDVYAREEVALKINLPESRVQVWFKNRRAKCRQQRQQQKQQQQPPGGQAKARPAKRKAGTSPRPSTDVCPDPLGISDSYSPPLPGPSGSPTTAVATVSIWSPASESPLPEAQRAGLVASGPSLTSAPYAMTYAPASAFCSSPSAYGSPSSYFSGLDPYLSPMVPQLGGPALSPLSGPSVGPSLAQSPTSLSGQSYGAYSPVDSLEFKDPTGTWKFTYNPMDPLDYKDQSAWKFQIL
Chain of ELF1 (P32519 whole entry): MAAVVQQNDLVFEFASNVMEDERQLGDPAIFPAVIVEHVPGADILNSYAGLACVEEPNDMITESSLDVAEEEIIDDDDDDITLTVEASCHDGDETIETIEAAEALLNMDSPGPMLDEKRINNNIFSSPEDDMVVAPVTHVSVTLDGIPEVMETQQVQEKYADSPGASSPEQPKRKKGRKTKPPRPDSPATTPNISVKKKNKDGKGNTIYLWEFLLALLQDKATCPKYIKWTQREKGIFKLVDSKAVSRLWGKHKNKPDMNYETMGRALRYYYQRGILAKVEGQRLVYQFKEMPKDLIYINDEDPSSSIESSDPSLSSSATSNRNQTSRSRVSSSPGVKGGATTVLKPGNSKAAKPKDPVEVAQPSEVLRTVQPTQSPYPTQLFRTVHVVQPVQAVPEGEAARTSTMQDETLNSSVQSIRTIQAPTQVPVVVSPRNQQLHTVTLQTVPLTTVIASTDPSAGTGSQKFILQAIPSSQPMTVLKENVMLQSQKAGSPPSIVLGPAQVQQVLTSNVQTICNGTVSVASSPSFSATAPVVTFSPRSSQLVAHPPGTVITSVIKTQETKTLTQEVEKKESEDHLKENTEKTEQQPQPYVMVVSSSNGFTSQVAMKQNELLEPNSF
Chain of ETV5 (P41161 whole entry): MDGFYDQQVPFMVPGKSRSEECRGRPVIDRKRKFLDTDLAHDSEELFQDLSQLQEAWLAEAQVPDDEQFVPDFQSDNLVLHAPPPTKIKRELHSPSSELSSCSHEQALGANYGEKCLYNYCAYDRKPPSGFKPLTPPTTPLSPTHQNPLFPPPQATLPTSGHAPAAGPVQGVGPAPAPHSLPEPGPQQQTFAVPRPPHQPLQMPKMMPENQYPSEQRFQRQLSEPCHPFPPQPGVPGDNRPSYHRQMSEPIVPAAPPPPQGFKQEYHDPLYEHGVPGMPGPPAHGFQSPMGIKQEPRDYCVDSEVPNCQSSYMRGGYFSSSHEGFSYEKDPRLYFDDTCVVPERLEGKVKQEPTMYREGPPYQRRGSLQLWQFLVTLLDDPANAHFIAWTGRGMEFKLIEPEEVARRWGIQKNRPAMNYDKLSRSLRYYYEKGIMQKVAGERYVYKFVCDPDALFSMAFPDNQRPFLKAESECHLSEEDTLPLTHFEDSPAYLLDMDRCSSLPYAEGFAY

Turning to TATTGC, the binding signal in the experiment with FLI1 was 1.39 fold enrichment (6-mer frequency, TF over GST control); with ELK1 it was 1.33 fold enrichment (6-mer frequency, TF over GST control); with GABPA it was 1.44 fold enrichment (6-mer frequency, TF over GST control); in the experiment with ERG, 1.31 fold enrichment (6-mer frequency, TF over GST control); in the experiment with ELF1, 1.41 fold enrichment (6-mer frequency, TF over GST control); with EHF it was 1.3 fold enrichment (6-mer frequency, TF over GST control). Further, the binding signal with SPI1 was 1.32 fold enrichment (6-mer frequency, TF over GST control); in the experiment with SPIB, 1.37 fold enrichment (6-mer frequency, TF over GST control); with ELK3, 1.3 fold enrichment (6-mer frequency, TF over GST control); in the experiment with FEV it was 1.33 fold enrichment (6-mer frequency, TF over GST control); in the experiment with ETV5, 1.34 fold enrichment (6-mer frequency, TF over GST control); with HSF1, 1.21 fold enrichment (6-mer frequency, TF over GST control). Further, the binding signal with SPIC was 1.5 fold enrichment (6-mer frequency, TF over GST control); with ELF4, 1.41 fold enrichment (6-mer frequency, TF over GST control); with ELK4, 1.29 fold enrichment (6-mer frequency, TF over GST control); with ETV2, 1.22 fold enrichment (6-mer frequency, TF over GST control); in the experiment with ELF3 it was 1.2 fold enrichment (6-mer frequency, TF over GST control); with CRX, 1.47 fold enrichment (6-mer frequency, TF over GST control). The binding signal with ETV1 was 1.45 fold enrichment (6-mer frequency, TF over GST control).
